Test results from PubChem BioAssay AID504339 (National Center for Advancing Translational Sciences (NCATS), 2011).
Out of some 390,000 compounds screened, about 17,000 (4.4%) were called active. Entries that show only a call come without a potency. Roughly 8% stayed inconclusive and do not appear here. The call rests on the fitted dose curve; in most records, active means well fitted inhibition curve with a large enough effect; inconclusive means small, poorly fitted or top-dose-only effect; inactive means no such curve, though single readings can be large or run the other way. This excerpt belongs to a sample that is enriched for actives.

Molecular target: Lysine-specific demethylase 4A (Homo sapiens) (UniProt O75164)
Test: qHTS Assay for Inhibitors of JMJD2A-Tudor Domain; further: nearly all actives have a fitted effect of over 50% in size
Settings: AlphaScreen JMJD2A-Tudor / H3K4me3 peptide binding; series mostly up to 114 µM
Potency means the concentration at half of the fitted maximal effect.

Sequence of Lysine-specific demethylase 4A (Homo sapiens) (O75164 whole entry, looked up, the tested form may be a part): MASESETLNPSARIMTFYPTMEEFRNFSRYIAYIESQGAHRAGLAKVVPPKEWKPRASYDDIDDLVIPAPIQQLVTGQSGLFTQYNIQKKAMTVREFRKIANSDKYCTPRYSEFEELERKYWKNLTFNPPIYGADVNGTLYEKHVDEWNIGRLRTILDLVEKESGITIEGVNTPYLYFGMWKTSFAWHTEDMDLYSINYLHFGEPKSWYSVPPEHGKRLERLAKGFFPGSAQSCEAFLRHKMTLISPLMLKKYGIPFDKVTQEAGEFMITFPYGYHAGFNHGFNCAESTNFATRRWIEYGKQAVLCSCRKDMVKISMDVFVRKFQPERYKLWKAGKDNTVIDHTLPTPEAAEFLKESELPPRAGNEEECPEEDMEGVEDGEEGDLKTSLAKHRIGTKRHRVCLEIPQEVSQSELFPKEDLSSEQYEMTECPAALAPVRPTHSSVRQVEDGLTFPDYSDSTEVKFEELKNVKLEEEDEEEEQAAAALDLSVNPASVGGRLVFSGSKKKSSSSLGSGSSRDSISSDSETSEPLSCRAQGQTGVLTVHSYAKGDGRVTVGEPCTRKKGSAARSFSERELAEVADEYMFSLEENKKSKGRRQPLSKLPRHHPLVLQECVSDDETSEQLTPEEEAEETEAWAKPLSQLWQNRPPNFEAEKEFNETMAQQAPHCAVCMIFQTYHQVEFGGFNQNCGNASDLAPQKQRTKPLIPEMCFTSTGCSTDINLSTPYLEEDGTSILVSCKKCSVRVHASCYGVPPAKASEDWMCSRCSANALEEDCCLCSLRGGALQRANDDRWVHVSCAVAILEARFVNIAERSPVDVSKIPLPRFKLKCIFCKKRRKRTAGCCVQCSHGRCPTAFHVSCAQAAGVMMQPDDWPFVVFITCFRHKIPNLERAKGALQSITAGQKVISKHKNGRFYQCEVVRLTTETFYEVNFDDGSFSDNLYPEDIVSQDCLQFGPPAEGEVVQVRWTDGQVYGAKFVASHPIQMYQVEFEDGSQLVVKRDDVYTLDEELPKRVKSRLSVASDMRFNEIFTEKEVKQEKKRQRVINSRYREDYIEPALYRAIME

Q: How did the Potency turn out when `Cc1ccccc1CNC(=O)C(=O)NCC(c1cccs1)S(=O)(=O)c1cccs1` (configuration not stated) was run?
A: inactive

Q: How did the Potency turn out when `Cc1ccc(NC(=O)CSc2nc3c([nH]c4ccccc43)c(=O)n2-c2ccccc2)c(C)c1` was run?
A: inactive

Q: Which Potency does the source give for `COc1ccc(C(=O)N2CCCCC2C(=O)Nc2ccc(-n3nc(C)cc3C)cc2)o1` (configuration not stated) here?
A: 15.8 µM (active)

Q: Which Potency does the source give for `O=C(COc1ccccc1Cl)N1CCCCCCC1` here?
A: inactive

Q: Which Potency does the source give for `CC1(C)Cc2c(sc(NC(=O)C(=O)N3CCOCC3)c2C#N)CO1` here?
A: 14.1 µM (active)

Q: With `COc1ccc(N=Nc2c(-c3ccc(OC)cc3)[nH]oc2=O)cc1` as the compound, how does the Potency read?
A: inactive

Q: `CC(=O)Oc1ccc(OC(C)=O)c2c1C1C=CC2CC1` was tested. Which Potency did it give?
A: 22.4 µM (active)

Q: For `CCOC(=O)C1=C(c2ccc(OC)cc2)C(=O)c2ccccc2C1=O`, which Potency is on record?
A: 39.8 µM (active)

Q: How did the Potency turn out when `COc1cccc(-c2cc(C(=O)Nc3ccc(C)cc3)[nH]n2)c1` was run?
A: inactive

Q: `COc1ccc(Nc2cc(C(=O)NCCCN(C)c3ccccc3)c3ccccc3n2)c(OC)c1` was tested. Which Potency did it give?
A: 15.8 µM (active)

Q: Which Potency does the source give for `COc1ccc(C)cc1Nc1nc(C)nc2c1oc1ccccc12` here?
A: 17.8 µM (active)

Q: Which Potency does the source give for `Brc1cccc(-c2nnn3c2nc(NC2CCCCC2)c2ccccc23)c1` here?
A: inactive

Q: For `O=c1cc(CCl)nc2scc(-c3ccccc3)n12`, which Potency is on record?
A: inactive

Q: With `C=CCn1c(C23CC4CC(CC(C4)C2)C3)n[nH]c1=S` as the compound, how does the Potency read?
A: 11.2 µM (active)

Q: How did the Potency turn out when `Cc1nn(CC(=O)NCCc2ccccc2)c(=O)c2c1sc1ccccc12` was run?
A: inactive

Q: For `COc1ccc(Cl)cc1NC(=O)C(C)Sc1nc2c(c(=O)[nH]1)CCCC2` (configuration not stated), which Potency is on record?
A: inactive

Q: How did the Potency turn out when `CCC1CCCCN1S(=O)(=O)c1ccc(NC(=O)c2cc(=O)c3ccccc3o2)cc1` (configuration not stated) was run?
A: inactive

Q: `Cc1cccc(N2CCN(C(=O)Cn3ncc4c5ccccc5n(C)c4c3=O)CC2C)c1` (configuration not stated) was tested. Which Potency did it give?
A: inactive

Q: `COc1ccc(N2CCN(C(=O)C3CCN(S(=O)(=O)c4ccc(C)cc4)CC3)CC2)cc1` was tested. Which Potency did it give?
A: 39.8 µM (active)

Q: `CCC1CCCCN1C(=O)Cn1c(=O)n(CCCCCC(=O)NCc2ccccc2)c(=O)c2sccc21` (configuration not stated) was tested. Which Potency did it give?
A: inactive

Q: `Cc1ccc(Cn2ncc3c4sc(C)cc4n(C)c3c2=O)c(C)c1` was tested. Which Potency did it give?
A: inactive

Q: With `C/C(=N/NC(=O)CCc1ccccc1)c1ccco1` as the compound, how does the Potency read?
A: inactive

Q: How did the Potency turn out when `O=C(Nc1ccc2c(c1)OCO2)c1cc(-c2cccc(Cl)c2)on1` was run?
A: inactive

Q: `COc1ccc(-c2nnc(-c3ccc4ccccc4c3)o2)cc1` was tested. Which Potency did it give?
A: inactive

Q: `COc1cc(/C=N/Nc2ccc(C)cc2)cc(Br)c1O` was tested. Which Potency did it give?
A: 50.1 µM (active)

Q: With `Cc1nn(C(C)C(=O)Nc2ccc(C(C)C)cc2)c(=O)c2c1sc1ccccc12` (configuration not stated) as the compound, how does the Potency read?
A: inactive

Q: Which Potency does the source give for `COc1ccc(CN2CCN(Cc3cn(C)nc3-c3ccccc3)CC2CCO)c(C)c1C` (configuration not stated) here?
A: inactive

Q: For `O=C(CCSCc1ccccc1F)N1CCN(c2ccc(Cl)cc2)CC1`, which Potency is on record?
A: inactive

Q: For `CCOC(=O)C1CCN(C(=O)/C=C/c2cc(OC)c(OC)c(OC)c2)CC1`, which Potency is on record?
A: inactive

Q: `CCC(C)(C)n1nnnc1C(c1ccc(OC)c(OC)c1)N1CCN(C(=O)c2ccco2)CC1` (configuration not stated) was tested. Which Potency did it give?
A: 79.4 µM (active)

Q: With `COC(=O)CCNC(=O)c1ccc2[nH]c(C)c(C)c2c1` as the compound, how does the Potency read?
A: inactive

Q: Which Potency does the source give for `CCCc1cc(=O)n2[nH]c(NCc3ccc(CC)cc3)nc2n1` here?
A: inactive

Q: With `COc1ccc(NC(=O)CSc2nc(N)c(-c3ccccc3)c(=O)[nH]2)cc1` as the compound, how does the Potency read?
A: inactive

Q: Which Potency does the source give for `COc1ccc(CNC(=O)CS(=O)Cc2nc(-c3cccc(C)c3)oc2C)cc1` (configuration not stated) here?
A: inactive

Q: For `Cc1ccc(CCNC(=O)c2ccc(CS(=O)(=O)Cc3cccc(C)c3)o2)cc1`, which Potency is on record?
A: inactive

Q: Which Potency does the source give for `Cc1cc(OCCN2CCCC2)cc(C(C)C)c1` here?
A: 5.01 µM (active)

Q: With `CCn1cc(NC(=O)Nc2ccc(OC)c(OC)c2)c(C(N)=O)n1` as the compound, how does the Potency read?
A: inactive

Q: How did the Potency turn out when `C/C(=N\Nc1cccc(C(=O)O)c1)c1ccc2c(c1)Nc1ccccc1S2` was run?
A: 56.2 µM (active)

Q: `CCOc1ccc(NC(=O)c2c(NC(=O)Cc3ccccc3)sc3c2CCC(C)C3)cc1` (configuration not stated) was tested. Which Potency did it give?
A: inactive

Q: Which Potency does the source give for `COc1ccc(Cl)cc1N(C)C(=O)c1cc2c(=O)oc3ccc(C)cc3c2s1` here?
A: inactive

Q: `CCC(c1nnnn1C1CCCC1)N1CCN(C(=O)c2ccco2)CC1` (configuration not stated) was tested. Which Potency did it give?
A: inactive

Q: `O=[N+]([O-])c1ccc(COc2ccccc2CN2CCOCC2)cc1` was tested. Which Potency did it give?
A: inactive

Q: For `CCOc1ccc(C2c3[nH]c4ccccc4c3CCN2Cc2cccn2-c2ncccn2)cc1` (configuration not stated), which Potency is on record?
A: 44.7 µM (active)

Q: With `COc1cc(OC)c2c(C)cc(=O)oc2c1C(CCN1CCCCC1)c1ccc(N(C)C)cc1` (configuration not stated) as the compound, how does the Potency read?
A: 39.8 µM (active)

Q: How did the Potency turn out when `O=c1n(Cc2cccc(C(F)(F)F)c2)c2ccccc2c2nc(-c3ccccc3)nn12` was run?
A: inactive

Q: `COc1ccc(S(=O)(=O)/N=C2\C=C(NS(=O)(=O)c3ccccc3)C(=O)c3ccccc32)cc1` was tested. Which Potency did it give?
A: 39.8 µM (active)

Q: Which Potency does the source give for `CCCS(=O)(=O)C(=C1Nc2ccccc2N1)S(=O)(=O)CCC` here?
A: inactive

Q: With `Cn1c(=O)c2c(SCC(=O)NCC3CCCO3)nc(-c3ccccc3F)nc2n(C)c1=O` (configuration not stated) as the compound, how does the Potency read?
A: inactive

Q: `COc1ccc(-c2nnc(SCC(=O)Nc3ccc(C(C)C)cc3)nc2-c2ccc(OC)c(OC)c2)cc1OC` was tested. Which Potency did it give?
A: inactive

Q: Which Potency does the source give for `Cc1nn(-c2ccc(N3CCCCC3)nn2)c(C)c1CCC(=O)NCc1ccccc1F` here?
A: inactive

Q: Which Potency does the source give for `O=C(CC1Sc2ccccc2NC1=O)NNc1ccc(Cl)c(Cl)c1` (configuration not stated) here?
A: inactive

Q: `COc1ccc(NC(=O)NC(C)c2c(-n3cccc3)sc(C)c2C)cc1OC` (configuration not stated) was tested. Which Potency did it give?
A: 50.1 µM (active)

Q: How did the Potency turn out when `CCc1ccc(C2CC(=O)c3c([nH]c(C(=O)OCc4ccc(C)cc4)c3C)C2)cc1` (configuration not stated) was run?
A: inactive

Q: With `N#Cc1nc(NCc2ccc(Cl)c(Cl)c2)c2ncn(CCCO)c2n1` as the compound, how does the Potency read?
A: inactive

Q: For `COc1cc(OC)cc(C(=O)NCCCn2ccnc2)c1`, which Potency is on record?
A: inactive

Q: How did the Potency turn out when `O=C(NCCCn1ccnc1)C(=O)NCC1OCCN1S(=O)(=O)c1cc(F)ccc1F` (configuration not stated) was run?
A: 39.8 µM (active)

Q: How did the Potency turn out when `O=[N+]([O-])c1ccc(N(CCO)Cc2ccccc2)c([N+](=O)[O-])c1` was run?
A: inactive

Q: `O=C(CCCOc1ccccc1)NCc1ccco1` was tested. Which Potency did it give?
A: inactive

Q: How did the Potency turn out when `O=C(CSc1nccn1Cc1ccc(F)cc1)NCc1ccccc1` was run?
A: inactive

Q: `Cc1cccc(-n2ncc(C(=O)N3CCC(C)CC3)c2C2CCN(C(=O)OC(C)(C)C)CC2)c1` was tested. Which Potency did it give?
A: inactive

Q: For `Cc1cc(C)cc(C(=O)N2CCN=C2SCc2ccc([N+](=O)[O-])cc2)c1`, which Potency is on record?
A: inactive

Q: `Cc1c(-c2cccc(NC(=O)C(C)(C)C)c2)nc2ncccn12` was tested. Which Potency did it give?
A: inactive
